Results on seven compounds are retold here after PubChem BioAssay (NCI).

Compounds without any hit were thinned out: in the full panel of roughly 83,000, 20% have a hit.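 The test compound was applied at a single concentration to cells in 96-well plates for 48 hours, and percent growth was recorded.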 Values without a mark were called inactive. The source made the active and inactive calls. The calls were made as follows: active = growth percent below 10; inactive = the rest.

Holding throughout (assay): NCI-60 one-dose screen, 48 h (100 = growth as untreated, 0 = no growth, -100 = all killed)
Conditions in all cases: 10 µM unless noted

Test [1] concerns NCI-H23 lung.
The test system of test [2] is NCI-H226 lung.
For test [3], the system named is NCI-H322M lung.
Test [4] deals with HOP-62 NSCLC.
Test [5] concerns NCI-H460 lung.
Test [6] relates to HOP-92 NSCLC.
Test [7] relates to NCI-H522 lung.
In test [8] the test system is A549/ATCC NSCLC.
The test system of test [9] is 786-0 renal.
Test [10] concerns COLO 205 colon.
Test [11] concerns DU-145 prostate.
Test [12] has as its system K-562 leukemia.
Test [13] concerns MALME-3M melanoma.
Test [14] deals with MDA-MB-231 breast.
Test [15] deals with RXF 393 renal.
In test [16] the test system is SF-268 CNS.
Test [17] relates to SF-295 CNS.
Test [18] has as its system SF-539 CNS.
Test [19] concerns UACC-257 melanoma.
In test [20] the test system is M14 melanoma.

For the compound `COc1cc([C@H](C)c2ccc3ccccc3c2)cc(OC)c1OC`, the growth in test [1] was 30.1%; in test [2], 68.2%; in test [3], 55.9%; in [4] it was 36.7%; in test [5], 8.84% (active); in [6], 66.3%. Besides, the growth in test [7] is 10.1%; in [8], 24.6%; in [9] it was 39.6%; in test [10], -3.69% (active); in test [11], 17.6%; in [12] it was 8.51% (active). The growth was 64% in [13]; 33.8% in test [14]; -10.5% (active) in test [15]; 55.3% in test [16]; 13.5% in test [17]; -19.3% (active) in test [18]. For the same compound, the growth in test [19] was 51.4%; in test [20] it was 17.5%.
`Nc1cc(N)c(S(=O)(=O)O)cc1N=Nc1cc([N+](=O)[O-])ccc1O`: the growth in test [1] was 94.5%; in test [2], 101%; in test [3], 94.9%; in test [4] it was 90.6%; in test [5], 104%; in [6], 89.4%. Further, the growth is 88.3% in test [7]; 95.7% in test [8]; 110% in [9]; 108% in test [10]; 111% in [11]; 80.8% in test [12]. In addition, the growth was 103% in test [13]; 103% in [14]; 103% in test [15]; 102% in test [16]; 107% in test [17]; 102% in test [18]. The growth in test [19] is 99.2%; in test [20], 100%.
As to `CSc1nc(-c2cccs2)c2c(N)[nH]nc2n1`, the growth in test [1] is 93.1%; in test [2], 104%; in [3] it was 92.8%; in test [4] it was 87.9%; in test [5], 113%; in test [6], 110%. Besides, the growth in test [7] is 83.3%; in test [8], 98.5%; in [9], 91.4%; in test [10], 112%; in test [11] it was 107%; in test [12] it was 88.4%. In addition, the growth was 121% in test [13]; 97.9% in [14]; 114% in test [15]; 105% in test [16]; 102% in [17]; 93% in test [18]. In addition, the growth was 114% in test [19] and 126% in [20].
On to `COc1cc(C2=NN(c3ccccc3)C(c3cccc(Nc4ccnc5cc(C(F)(F)F)ccc45)c3)C2)cc(OC)c1OC` (stereo not given), for which the growth in [1] is 79.1%; in test [2], 83.6%; in test [3], 85.6%; in test [4] it was 88.8%; in test [5], 96.2%; in test [6], 73.4%. Besides, the growth was 76.4% in test [7]; 86.5% in [8]; 101% in test [9]; 86.7% in test [10]; 93.6% in [11]; 68.2% in test [12]. Also, the growth in test [13] was 92.1%; in [14], 85.9%; in test [15] it was 73.7%; in test [16] it was 74.3%; in test [17], 64.8%; in test [18], 100%. Further, the growth in test [19] was 97.3%; in [20], 92.9%.
For the compound `COC(=O)c1cncc(C(=O)Nc2ccc(-n3cnc4ccccc43)cc2)c1`, the growth in test [1] is 102%; in test [2], 89.6%; in [3] it was 95.6%; in [4], 94.8%; in [5] it was 96.9%; in test [6], 86.7%. Further, the growth was 84% in test [7]; 94.4% in [8]; 105% in test [9]; 106% in test [10]; 105% in test [11]; 94.5% in test [12]. Also, the growth in test [13] is 124%; in test [14], 94%; in [15], 100%; in [16] it was 91.9%; in test [17], 100%; in test [18] it was 95.9%. The growth is 104% in test [19] and 102% in test [20].
Take `CCN(CC)c1ccc2c(c1)Oc1nc(N)c(C#N)c(N)c1C2Sc1ccc(OC)cc1` (stereo not given): the growth in test [1] is -25.8% (active); in test [2], 5.34% (active); in [3] it was 97.6%; in [4], 35.9%; in test [5], -18.3% (active); in [6] it was 88.3%. In addition, the growth in [7] was -61.9% (active); in test [8], 72.8%; in test [9], 0.244% (active); in test [10] it was -60% (active); in test [11], -0.338% (active); in [12], 13.5%. Further, the growth in [13] was 1.4% (active); in test [14], -0.581% (active); in test [15] it was -0.0562% (active); in test [16], 16.5%; in test [17] it was 29.1%; in test [18], -34.6% (active). Also, the growth in [19] is 92.1%; in test [20] it was -16.2% (active).
For the compound `COc1cccc2c1-c1ccccc1C2=O`, the growth is 43.1% in test [1]; 84.1% in test [2]; 44.5% in test [3]; 37.4% in test [4]; 7.57% (active) in test [5]; 74% in test [6]. The growth in test [7] is -13.7% (active); in [8], 23.3%; in test [9], 23.9%; in test [10], 11.6%; in test [11], 17.7%; in test [12], 8.78% (active). Also, the growth in [13] is 59.7%; in [14], 29.6%; in test [15] it was -2.91% (active); in [16], 48.2%; in test [17], 9.85% (active); in [18], -3.06% (active). Further, the growth in [19] is 51.5%; in test [20], -1.41% (active).
